These results are taken from PubChem BioAssay AID602292 (National Center for Advancing Translational Sciences (NCATS), 2012).

The whole screen tested about 1,300 compounds, of which about 380 (29%) were called active. Not shown: some 37% with an inconclusive outcome. The call rests on the fitted dose curve; in most records, active means well fitted inhibition curve with a large enough effect; inconclusive means small, poorly fitted or top-dose-only effect; inactive means flat fitted curve, though single readings scatter. Some of the results follow. Where a call stands in place of a potency, no number is given.
Potency means the concentration at half of the fitted maximal effect.

Thyrotropin receptor (Homo sapiens), sequence (P16473 whole entry, looked up): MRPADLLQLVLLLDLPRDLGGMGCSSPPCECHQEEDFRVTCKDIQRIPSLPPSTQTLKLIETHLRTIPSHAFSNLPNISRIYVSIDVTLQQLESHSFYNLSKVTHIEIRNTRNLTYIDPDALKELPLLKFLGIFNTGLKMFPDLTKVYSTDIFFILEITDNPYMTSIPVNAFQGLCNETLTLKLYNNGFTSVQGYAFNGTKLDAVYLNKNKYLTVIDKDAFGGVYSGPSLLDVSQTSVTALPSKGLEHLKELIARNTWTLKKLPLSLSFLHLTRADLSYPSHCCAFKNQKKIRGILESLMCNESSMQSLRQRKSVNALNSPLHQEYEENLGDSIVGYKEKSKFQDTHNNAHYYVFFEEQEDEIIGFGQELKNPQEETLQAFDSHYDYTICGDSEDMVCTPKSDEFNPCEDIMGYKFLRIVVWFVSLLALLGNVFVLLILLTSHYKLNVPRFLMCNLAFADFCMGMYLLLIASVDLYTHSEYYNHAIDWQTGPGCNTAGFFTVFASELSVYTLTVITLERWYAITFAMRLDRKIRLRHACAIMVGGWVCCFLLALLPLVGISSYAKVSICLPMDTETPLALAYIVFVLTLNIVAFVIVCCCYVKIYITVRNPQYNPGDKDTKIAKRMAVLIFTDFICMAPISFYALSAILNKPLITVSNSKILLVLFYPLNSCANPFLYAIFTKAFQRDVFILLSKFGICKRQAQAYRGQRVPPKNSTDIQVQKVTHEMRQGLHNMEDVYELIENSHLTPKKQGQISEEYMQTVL

For the assay, the target named is Thyrotropin receptor (Homo sapiens) (UniProt P16473). The assay is described as follows: qHTS for antagonists of the Thyroid Stimulation Hormone Receptor: Hit Validation in Primary Screen. Further: nearly all actives have a fitted effect of over 80% in size. As to conditions: TSHR-expressing cells, cAMP antagonist mode; series mostly up to 58 µM. In a few lines:
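TSHR-expressing cells were pretreated with compound, then stimulated with TSH at EC80 (4nM final) for 2 hours at 37 deg C. Cellular cAMP measured by competitive HTRF (anti-cAMP cryptate, cAMP-d2) after 30 min at room temperature.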
(In general: Quantitative high-throughput screening tests each substance at several concentrations.)
On to `CCOC(=O)C1=C(C)Nc2ccccc2N=C1NC(=O)c1cc(C)on1`, for which the Potency result is “inactive”.
The figure for `CSC1=NSC2=NC(=O)/C(=C\c3coc4ccccc4c3=O)C(=N)N12` is 2.69 µM (active).
In the case of `O=C(Nc1cc(S(=O)(=O)N2CCCCC2)ccc1Cl)c1ccccc1NS(=O)(=O)c1ccc(F)cc1` it was 7.57 µM (active); in that of `Cc1ccc(NC(=O)Cn2nnc(C(=O)NCCc3ccccc3)c2N)c(C)c1`, “inactive”.
As to `Clc1ccc2c(c1)-c1nnc(Br)n1-c1ccccc1S2`, the Potency was 26.9 µM (active).
Take `O=C(Nc1nnc(C2CC2)s1)c1ccc(Cl)c(S(=O)(=O)N2CCc3ccccc3C2)c1`: the Potency is 3.79 µM (active).
The entry for `CCN(C(=O)CSc1nnc(-c2ccccc2)o1)c1c(N)n(Cc2ccccc2)c(=O)[nH]c1=O` is “inactive”; for `Cc1cccc(C)c1OCCCn1ccnc1` it is “inactive”; for `Cc1ccc2c(c1)[nH]c1c(N3CCN(Cc4ccccc4)CC3)ncnc12` it is 30.1 µM (active).
The entry for `CC1CCN(Cc2c(C(=O)N/N=C/c3cc(Cl)ccc3O)nnn2-c2nonc2N)CC1` is “inactive”; for `Cc1ccc(S(=O)(=O)/N=C2\C=C(Nc3cccc(C(=O)O)c3)C(=O)c3ccccc32)c(C)c1` it is 30.1 µM (active).
Turning to `O=c1cc(-c2ccccc2)nc2c(-c3ccccc3)c(C(F)(F)F)[nH]n12`, the Potency is 6.01 µM (active).
In the case of `CS(=O)(=O)c1ccc(N2CCN(c3ccccn3)CC2)c([N+](=O)[O-])c1` it was “inactive”; in that of `Nc1ccn(Cc2ccccc2F)n1`, “inactive”.
With `O=C(CCc1ccccc1)N1CCN(Cc2ccc(F)cc2Cl)CC1`, the Potency entry was “inactive”.
The entry for `COc1ccc(CN2CCCN(C)CC2)c(OC)c1C` is “inactive”.
In the case of `CC(NC(=O)/C(C#N)=C/c1ccc([N+](=O)[O-])o1)c1ccccc1` (centres undefined) it was 30.1 µM (active).
The figure for `CCCCn1c(NC(=O)c2ccccc2Cl)c(C#N)c2nc3ccccc3nc21` is 15.1 µM (active).
`COc1ccc(-c2ccc(SCc3ccccn3)nn2)cc1OC`: the Potency entry is “inactive”.
In the case of `Cc1ccc(N2C(=O)C3C4C=CC(CC4)C3C2=O)cc1Cl` (centres undefined) it was “inactive”; in that of `CCOC(=O)COc1ccccc1/C=C\[N+](=O)[O-]`, 30.1 µM (active); in that of `O=C1C=C(c2ccc(Cl)c(C(F)(F)F)c2)C[C@@H](c2ccc(F)cc2)C1`, “inactive”.
Regarding `CCOc1ccccc1/C=C/c1onc(C)c1S(=O)(=O)N1CCC(C(=O)N2CCCCCC2)CC1`, the Potency entry is “inactive”.
Take `O=C(c1ccco1)N1CCN(c2ncnc3c2nnn3Cc2ccccc2Cl)CC1`: the Potency is 30.1 µM (active).
In the case of `Cc1cc(C(=O)NC2CCCc3c2cnn3-c2ccc(C(C)(C)C)cc2)nn1C` (centres undefined) it was 30.1 µM (active).
Turning to `CCOc1ccc2nc(NC(=O)CS(=O)(=O)c3ccccc3)sc2c1`, the Potency result is “inactive”.
In the case of `N#Cc1c(C(F)(F)F)cc(-c2ccc(Cl)cc2)[nH]c1=O` it was 10.7 µM (active).
In the case of `COc1cc(C(=S)N2CCCC2)ccc1OCc1ccc(C)cc1` it was “inactive”.
In the case of `CN(C)c1nc(=S)nc(NCc2ccccc2)[nH]1` it was “inactive”; in that of `Cc1ccc(NC(=O)Nc2ccc3c(c2)OCO3)c(OC(F)F)c1`, “inactive”.
Consider `O=C(COc1cccc2ccccc12)Nc1ccc(Cl)cc1C(=O)O`, for which the Potency is 4.78 µM (active).
With `Cc1ccc(NS(=O)(=O)c2cc(C(=O)Nc3cccc([N+](=O)[O-])c3)ccc2C)cc1`, the Potency was 21.3 µM (active).
Regarding `CC(=O)C1=C(O)C(=O)N(c2ccc(O)cc2)C1c1cccc(F)c1` (centres undefined), the Potency entry was “inactive”.
In the case of `c1ccc(CNc2ncnc3scc(-c4cccs4)c23)nc1`, the Potency was 21.3 µM (active).
The entry for `CCOC(=O)c1c(S(=O)(=O)NCC(=O)Nc2cccc(C)c2C)c(C)n(C)c1C` is “inactive”; for `C=CCC1(CC=C)CCCN1C(=O)c1cc(COc2ccc(C)nc2)on1` it is 15.1 µM (active); for `O=C(Nc1ccccc1C(=O)N1CCN(c2cccc(Cl)c2)CC1)C1=CSCCO1` it is “inactive”.
As for `COc1ccc(/C=N/n2c(C)nnc2C)c(OC)c1OC`, the Potency result is “inactive”.
The figure for `O=C1C=CC(=O)N1CCCCCCN1C(=O)C=CC1=O` is 37.9 µM (active).
